In the library only some 2.4% were active in any assay of this set; here they are far more common.
D2 ag-1: activates the human D2 dopamine receptor; P14416; AID 485358; actives 0.53% (n = 340,000); HEK293 T-REx D2 cells, calcium flux agonist mode; activation, % at 2 µM;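 active = activation over 3 SD above normal in the single-dose calcium agonist read, cut at about 30% in these data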; note: 0% is about no effect
Target sequence (P14416 whole entry, looked up): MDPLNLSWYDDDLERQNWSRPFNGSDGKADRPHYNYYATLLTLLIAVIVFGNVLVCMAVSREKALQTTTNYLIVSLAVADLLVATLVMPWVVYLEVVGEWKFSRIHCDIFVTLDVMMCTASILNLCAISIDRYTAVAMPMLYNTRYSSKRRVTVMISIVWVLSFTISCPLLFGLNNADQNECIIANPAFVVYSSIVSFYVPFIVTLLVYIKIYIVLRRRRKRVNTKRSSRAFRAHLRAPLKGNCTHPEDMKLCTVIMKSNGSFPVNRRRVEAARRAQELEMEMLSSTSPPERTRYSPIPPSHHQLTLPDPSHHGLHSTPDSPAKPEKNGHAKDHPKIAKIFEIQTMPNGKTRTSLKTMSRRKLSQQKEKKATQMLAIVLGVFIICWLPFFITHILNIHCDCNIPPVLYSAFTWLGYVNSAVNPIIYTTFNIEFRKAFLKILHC
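HEK293 Trex D2 cells, tetracycline-induced, o/n 30 C 5% CO2; no-wash Ca dye, RT 30–90 min; 10-cycle baseline, 23 nl cpd added, kinetic Ca read 180 s; agonist hits = positive Ca response.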
D2 PAM-1: potentiates the human D2 dopamine receptor allosterically; P14416; DiscoveRx D2 beta-arrestin cells, luminescence, 90 min; 100% = 57 uM dopamine signal; potentiation, % (test concentration not listed); actives 0.23% (n = 360,000); in the data active = potentiation above about 50%; inconclusive = mostly about 30% to 49%
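PathHunter D2 cells, attached overnight at 37 deg C, received compound in DMSO plus dopamine at EC20 (50 nM final) for 90 min at 37 deg C. Beta-arrestin recruitment was read as luminescence after 1 h with detection reagent at ambient temperature.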
D2 PAM-2: D2 dopamine receptor (human) potentiation | actives 0.34% (n = 340,000) | potentiation, % at 10 µM | HEK293 T-REx D2, calcium flux, EC20 dopamine potentiation | P14416;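 active = potentiation over 3 SD above the plate norm, cut at about 30% in these data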; note: 0% is about no effect
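Tetracycline-induced HEK293 T-REx cells force-coupled to calcium signalling expressed D2; compounds were pin-added after a 10 s baseline, read kinetically 180 s, then an EC20 dopamine challenge followed with a further 180 s calcium read.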
D2 ag-2: agonists of human D2 dopamine receptor (beta-arrestin) | activation, % (no concentration beside the values) | DiscoveRx PathHunter D2 beta-arrestin, luminescence, 90 min; 100% = 57 uM dopamine signal | AID 624465 | P14416 | actives 0.084% (n = 360,000); in the data active = activation above about 40%; inconclusive = between about 15% and that limit
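Agonist mode: compounds alone added to overnight-plated D2 PathHunter cells for 90 min at 37 C, with 57 uM final dopamine (EC100) defining full response. Beta-arrestin recruitment detected by chemiluminescent reagent, read after 1 h at ambient temperature.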
D2 antagonist: D2 dopamine receptor (human) antagonism | inhibition, % at 10 µM | actives 2% (n = 340,000) | HEK293 TREx D2 cells, calcium flux, dopamine EC80; in the data active = inhibition above about 30%; inactive = below that, where a call was filed; note: 0% is about no effect
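Read-out: kinetic calcium fluorescence (1 cycle/s) in inducible HEK293 T-REx D2 cells after an EC80 dopamine addition that followed 180 s compound preincubation. Loss of the dopamine response indicates antagonism.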
D3 arrestin ag: activates human D3 dopamine receptor beta-arrestin recruitment; shares compounds with D2 ag-1; DiscoveRx D3 beta-arrestin cells, luminescence, 90 min; Potency, µM (highest dose often 76.9 µM), for inactives: at the highest dose activation, most hits filed as activators; actives 4% (n = 2,300); AID 720506;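 note: potency is the fitted concentration of half-maximal effect; 100% = dopamine control response; nearly all actives have a fitted effect of over 70% in size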
D2 ag-3: counter-screen for D3 agonists: human D2 dopamine receptor agonism; shares compounds with D2 ag-1; DiscoveRx PathHunter D2 beta-arrestin, luminescence, 90 min; response scale: percent relative to full dopamine signal; AID 720507; actives 5.9% (n = 2,300); Potency, µM (series often up to 76.9 µM), inactives show at the top dose activation, usual class: activators; note: potency is the fitted concentration of half-maximal effect; % of control where 0% means no effect; nearly all actives have a fitted effect of over 70% in size
Numbers without * were called inactive; u = inconclusive; x = no result shown. Unless noted, calls come from the whole dose curve; as a rule, active = well fitted activation curve with a large enough effect; inconclusive = small, poorly fitted or top-dose-only effect; inactive = flat fitted curve, though single readings scatter.

SMILES | D2 ag-1 | D2 PAM-1 | D2 PAM-2 | D2 ag-2 | D2 antagonist | D3 arrestin ag | D2 ag-3
CC(=O)Nc1cccc(NC(=O)CSc2nc(C3CC3)nc3ccccc23)c1 | 0.0 | -1.7 | -6.6 | 0.5 | 34.2* | 29.0% | 13.9%
CCCn1c(NCc2ccccc2C)nc2ccccc21 | 2.2 | x | -20.0 | x | x | x | x
Cc1cccc(C(=O)Nc2ccc(C(=O)N/N=C/c3ccc4c(c3)OCO4)cc2)c1 | -0.9 | -5.3 | -12.0 | -0.5 | -13.7 | x | x
CCOC(=O)CCNCC1COc2ccccc2O1 (stereo unspecified) | 17.2 | -29.3 | -19.9 | -1.9 | 0.8 | x | x
COc1ccc(NC(=O)CCN2CCN(Cc3ccccc3)CC2)c(OC)c1 | 12.2 | -39.6 | -5.6 | 2.6 | 41.0* | 19.8% | 9.1%
CCN(CC)CCN(C)C1CCC(c2ccccc2)CC1 (stereo unspecified) | 46.3* | -15.7 | -18.4 | -2.5 | -6.5 | -5.1% | 3.1%
Cc1cc(O)ccc1C1(c2ccc(O)cc2C)OC(=O)c2ccccc21 | 0.2 | -2.6 | 6.6 | -0.7 | -2.8 | x | x
Cc1ccc(CN2CCN(c3cccc4[nH]ccc34)CC2)cc1 | 72.6* | -24.9 | -21.4 | u | 72.3* | -5.1% | u
CCCCNC(=O)C1(C)CCCCN1C(=O)c1cc(-c2ccccc2)cs1 (stereo unspecified) | x | -12.7 | x | -10.5 | x | x | x
NC(=O)c1ccc(NC(=O)CN2CCN(c3ccccc3)CC2)cc1 | 72.5* | -14.9 | -22.1 | 14.6 | 62.9* | u | u
O=C(c1ccco1)N1CCN(Cc2cccc([N+](=O)[O-])c2)CC1 | 37.2* | -2.7 | -14.0 | -2.3 | -2.2 | -2.3% | 5.6%
Cc1cc(C)cc(NC(=O)N2CCN(C(=O)c3nsc4ccccc34)CC2)c1 | -0.2 | x | x | x | x | x | x
CCCCc1ccc(C(=O)N/C(=C\c2ccc(C)cc2)C(=O)NC2CCCCC2)cc1 | 0.3 | x | -2.3 | x | x | x | x
Cc1nc2c([nH]1)C1(CCN(Cc3ccccc3)CC1)C(C#N)=C(N)O2 | 71.4* | 7.8 | -36.0 | u | 60.0* | 7.9% | 10.5%
O=C(CN1C(=O)NC2(CCCCCC2)C1=O)Nc1ccc(Cl)c([N+](=O)[O-])c1 | x | -20.7 | x | -2.5 | x | x | x
C=CCNC(=O)c1cc(Cl)ccc1[N+](=O)[O-] | 0.8 | -32.0 | -3.9 | -0.9 | -2.6 | x | x
COC(=O)c1sc2cccc(F)c2c1S(=O)(=O)Nc1cc(C)c(Cl)cc1OC | x | x | -7.1 | x | x | x | x
CCCCN(C)c1ncnc2c1cnn2-c1cccc(Cl)c1 | -0.7 | x | 21.4 | x | x | x | x
CCC(NC(C)C)C(O)c1ccc(O)c(O)c1 (stereo unspecified) | 13.1 | -0.2 | 7.8 | -0.8 | 23.9 | u | 12.4%
O=C(C1CCN(S(=O)(=O)c2cccc3nsnc23)CC1)N1CCn2c1nc1ccccc12 | x | -58.1 | x | -16.7 | x | x | x
CCOc1cccc(-c2c(C(=O)N/N=C/c3sccc3C)nnn2-c2nonc2N)c1 | 0.8 | -5.9 | 5.1 | 2.1 | 2.9 | x | x
COC(=O)c1ccc(NC(=O)CN2CCN(c3ccccc3)CC2)cc1 | 71.3* | 13.3 | -22.1 | u | 95.0* | -3.1% | u
CNC(=O)N(O)C1N(/N=C/c2cc(Br)ccc2O)C(=S)SC1(C)C (stereo unspecified) | 47.7* | 12.0 | -19.0 | 59.0* | 49.5* | -8.0% | u
O=C(c1ccc2c(c1)N(Cc1ccccc1F)C(=O)c1ccccc1S2=O)N1CCOCC1 (stereo unspecified) | 0.8 | x | -1.5 | x | x | x | x
Cc1ccc(CNc2ncnc3cc(Cl)ccc23)cc1 | 1.2 | -10.4 | -12.9 | 4.1 | 9.9 | x | x

Source: PubChem BioAssay
